Results filed as inconclusive are left out. A call without a number means that no potency is given here. Active and inactive are the calls of the source. Unless noted, calls come from the whole dose curve.
Legend:
[1] = Nuclear factor erythroid 2-related factor 2/antioxidant responsive element (Nrf2/ARE) small molecule agonists: qHTS cell viability counter screen in human keratinocytes (AID 1919968; active = well fitted curve in the direction sought with a large enough effect in the repeat runs; an effect the other way counts as inactive or inconclusive; note: nearly all actives have a fitted effect of over 55% in size)
Outline: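 HaCaT ARE reporter line, 1,500 cells/well; 5 h settle, 37 C/5% CO2; cpd in DMSO pinned; 23 h exposure; CellTiter-Fluor, 1 h; fluorescence.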

[2] = Nuclear factor erythroid 2-related factor 2/antioxidant responsive element (Nrf2/ARE) small molecule agonists: luciferase reporter gene qHTS assay in human keratinocytes (AID 1919969); note: nearly all actives have a fitted effect of over 35% in size; note: potency is the fitted concentration of half-maximal effect
[3] = target: Gonadotropin-releasing hormone receptor (Homo sapiens) (UniProt P30968); experiment: Human gonadotropin-releasing hormone receptor (GnRHR) small molecule agonists, calcium flux assay in GnRHR-HEK293 cells (AID 1920063); note: nearly all actives have a fitted effect of over 35% in size
Outline: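 GnRHR-HEK293, 1500 cells/well, 18 h 37 C/5% CO2; Ca dye 1 h 37 C; cpd pinned (DMSO), agonist mode; kinetic FL 480/540, 3 min, 1 s reads; 15 conc, n=3.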

[4] = target: KiSS-1 receptor (Homo sapiens) (UniProt Q969F8); experiment: Human kisspeptin (KISS1R) small molecule agonists, calcium flux assay in KISS1R-HEK293 cells (AID 1920064; active = well fitted curve in the direction sought with a large enough effect in the repeat runs; an effect the other way counts as inactive or inconclusive)
Outline: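 Stable human KISS1R HEK293 line; 18 h plating, 37 C/5% CO2; calcium dye 1 h 37 C; compound pin transfer; kinetic fluorescence Ex/Em 480/540, 3 min.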

[5] = G protein-coupled receptor (GPCR) small molecule agonists, calcium flux assay: HEK293 wild type cell line counter screen (AID 1920065)
Outline: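 Kinetic fluorescence at Ex/Em 480/540, recorded every second over 3 min, served as the read-out after compound addition. Each compound was tested at 15 concentrations in triplicate on cells pre-loaded with calcium dye for 1 h.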

[6] = p53 small molecule agonists, cell-based qHTS assay with human liver microsomes (AID 1963577);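 note: p53 response element beta-lactamase reporter cells with liver microsomes plus NADPH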
Outline: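 p53RE-bla cells; 5 h settle, 37 C/5% CO2; cpd + HLM 0.5 mg/mL + NADPH 0.5 mg/mL (final); 16 h 37 C; LiveBLAzer 2 h RT dark; fluorescence readout.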

[7] = p53 small molecule agonists, cell-based qHTS assay with rat liver microsomes (AID 1963578)
Outline: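 Rat liver microsome activation: microsomes 0.5 mg/mL, NADPH 0.5 mg/mL final; p53RE-bla cells, 16 h 37 C; LiveBLAzer readout, 2 h RT dark.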

[8] = p53 small molecule agonists, cell-based qHTS assay with human liver microsomes: qHTS cell viability counter screen (AID 1963579); note: nearly all actives have a fitted effect of over 45% in size
Outline: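 Luminescent CellTiter-Glo read-out, 30 min at room temperature, gauged cytotoxicity in p53RE-bla cells exposed 16 h at 37 C to DMSO-dissolved compounds with metabolic activation by human liver microsomes and NADPH, each 0.5 mg/mL final.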

[9] = p53 small molecule agonists, cell-based qHTS assay with rat liver microsomes: qHTS cell viability counter screen (AID 1963580); note: nearly all actives have a fitted effect of over 45% in size
Outline: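 p53RE-bla HCT-116 cells (4,000/well) rested 5 h at 37 C, then given Tox21 compounds in DMSO with rat liver microsomes (0.5 mg/mL final) plus NADPH (0.5 mg/mL final) for 16 h at 37 C. Viability read by CellTiter-Glo luminescence after 30 min at room temperature.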

[10] = p53 small molecule agonists, cell-based qHTS assay: qHTS cell viability counter screen (AID 1963581); note: nearly all actives have a fitted effect of over 45% in size
Outline: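 HCT-116 p53RE-bla cells, 4,000/well, plated 5 h before compound pin transfer; 16 h at 37 C; bla substrate 2 h RT; then CellTiter-Glo, 30 min RT, luminescence.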

[11] = p53 small molecule agonists, cell-based qHTS assay (AID 1963582; active = well fitted activation curve with a large enough effect in the signal ratio in the repeat runs, not every such curve was filed as active; the % refers to the signal ratio)
Outline: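 Reporter line: p53RE-bla. Pre-incubation 5 h, 37 C, 5% CO2; compound (DMSO, pin tool) 16 h, 37 C; B/G FRET substrate 2 h RT; fluorescence intensity read.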

[12] = target: 5-hydroxytryptamine receptor 2A (Homo sapiens) (UniProt P28223); experiment: 5-hydroxytryptamine receptor 2A (HTR2A) small molecule antagonists, cell-based qHTS assay (AID 1963586); note: nearly all actives have a fitted effect of over 45% in size
Outline: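 Antagonist-mode intracellular calcium assay: DOI (4 nM) added after 5 min compound pre-incubation at room temperature to dye-loaded HTR2A-CHO cells. Fluorescence followed for 3 min, sampled every second.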

[13] = target: 5-hydroxytryptamine receptor 2A (Homo sapiens) (UniProt P28223); experiment: 5-hydroxytryptamine receptor 2A (HTR2A) small molecule agonists, cell-based qHTS assay (AID 1963587); note: nearly all actives have a fitted effect of over 30% in size
Outline: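 HTR2A-CHO cells, plated 18 h at 37 C/5% CO2, dye-loaded 1 h at 37 C; compounds in DMSO added by pin tool (agonist mode). Intracellular calcium flux read as kinetic fluorescence on FDSS over 2 min at 1 s intervals.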

[14] = target: Muscarinic acetylcholine receptor M1 (Homo sapiens) (UniProt P11229); experiment: Cholinergic receptor muscarinic 1 (CHRM1) small molecule antagonists, cell-based qHTS assay (AID 1963588); note: nearly all actives have a fitted effect of over 40% in size
Outline: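 CHRM1-CHO calcium-flux assay, antagonist mode. Cells were seeded 18 h, dye-loaded 1 h at 37 C and given compound for 5 min at RT, then acetylcholine was added at 50nM. FDSS fluorescence was read 3 min; 15 concentrations, three runs.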

[15] = target: Muscarinic acetylcholine receptor M1 (Homo sapiens) (UniProt P11229); experiment: Cholinergic receptor muscarinic 1 (CHRM1) small molecule agonists, cell-based qHTS assay (AID 1963589); note: nearly all actives have a fitted effect of over 35% in size
Outline: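 Human M1 in stable CHO line; 18 h plating, 1 h dye load 37 C; cpd added (agonist mode); Ca2+ fluorescence kinetic read, 1 s intervals; 15 conc, 3 runs.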

[16] = cAMP Responsive Elements (CRE) small molecule agonists, cell-based qHTS assay (AID 1963590)
Outline: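 HEK 293T CRE-bla, 2,000 cells/well, 18 h preincubation 37 C/5% CO2; cpds (DMSO) pinned, 3 h; LiveBLAzer B/G FRET substrate, 2 h RT.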

[17] = cAMP Responsive Elements (CRE) small molecule antagonists, cell-based qHTS assay (AID 1963591; active = well fitted inhibition curve with a large enough effect in the signal ratio in the repeat runs, not every such curve was filed as active; the % refers to the signal ratio)
Outline: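 Beta-lactamase reporter read by FRET substrate (LiveBLAzer B/G) after 2 h at room temperature. CRE-bla HEK293T cells had received compound plus 0.25 uM (final) NKH477 for 3 h at 37 °C.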

[18] = target: Beta-2 adrenergic receptor (Homo sapiens) (UniProt P07550); experiment: Adrenergic beta2 receptor (ADRB2) small molecule antagonists, cell-based qHTS assay (AID 1963592); note: series mostly up to about 92 µM; nearly all actives have a fitted effect of over 50% in size
Outline: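 Cells (CHO, stable ADRB2 overexpression) incubated 18-20hr at 37C; compounds added from DMSO; agonist mix (1nM isoproterenol, 100uM IBMX, 25uM Ro-20-1724) added; 0.5hr RT; d2-cAMP and anti-cAMP-cryptate added; 1hr RT; 665/615 nm read.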

[19] = target: D(2) dopamine receptor (Homo sapiens) (UniProt P14416); experiment: Dopamine D2 receptor (DRD2) small molecule agonists, cell-based qHTS assay (AID 1963594); note: nearly all actives have a fitted effect of over 35% in size
Outline: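 HEK293 cells stably expressing DRD2 were cultured 24 h at 37 C, then given Ro20-1724 (0.1 mM final) and compounds for 10 min at room temperature. NKH477 (200nM) was then added for 30 min. cAMP was read by HTRF.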

[20] = target: D(2) dopamine receptor (Homo sapiens) (UniProt P14416); experiment: Dopamine D2 receptor (DRD2) small molecule antagonists, cell-based qHTS assay (AID 1963595; active = well fitted inhibition curve with a large enough effect in the signal ratio in the repeat runs, with a control signal flat; the % refers to the signal ratio)
Outline: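 HEK293 cells stably expressing DRD2, preincubated with 0.1 mM Ro20-1724 and compounds 10 min, were stimulated with 200 nM NKH477 plus 12 nM quinpirole for 30 min at room temperature; cAMP measured by HTRF (665/620 nm).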

Chain of Gonadotropin-releasing hormone receptor (Homo sapiens) (P30968 whole entry, looked up): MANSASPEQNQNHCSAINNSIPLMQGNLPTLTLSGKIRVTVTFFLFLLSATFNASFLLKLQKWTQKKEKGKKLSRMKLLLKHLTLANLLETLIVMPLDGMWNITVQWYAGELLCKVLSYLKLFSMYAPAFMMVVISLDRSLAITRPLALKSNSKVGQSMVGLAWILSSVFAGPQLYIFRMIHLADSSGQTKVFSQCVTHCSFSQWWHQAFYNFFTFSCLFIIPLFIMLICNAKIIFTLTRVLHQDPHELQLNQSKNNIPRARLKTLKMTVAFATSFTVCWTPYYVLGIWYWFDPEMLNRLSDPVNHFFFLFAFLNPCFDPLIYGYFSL
Chain of Muscarinic acetylcholine receptor M1 (Homo sapiens) (P11229 whole entry, looked up): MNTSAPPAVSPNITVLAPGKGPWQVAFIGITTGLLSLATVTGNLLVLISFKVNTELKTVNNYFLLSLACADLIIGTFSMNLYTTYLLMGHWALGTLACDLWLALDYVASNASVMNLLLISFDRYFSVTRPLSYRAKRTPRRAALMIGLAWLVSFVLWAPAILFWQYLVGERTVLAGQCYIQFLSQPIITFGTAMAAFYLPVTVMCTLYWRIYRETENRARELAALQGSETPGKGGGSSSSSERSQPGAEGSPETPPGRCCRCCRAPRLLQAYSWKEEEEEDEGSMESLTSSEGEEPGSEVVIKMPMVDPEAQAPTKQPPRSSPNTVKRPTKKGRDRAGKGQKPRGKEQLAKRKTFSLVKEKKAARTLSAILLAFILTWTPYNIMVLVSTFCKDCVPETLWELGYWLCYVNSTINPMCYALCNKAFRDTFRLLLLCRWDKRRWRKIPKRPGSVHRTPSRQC
Chain of KiSS-1 receptor (Homo sapiens) (Q969F8 whole entry, looked up): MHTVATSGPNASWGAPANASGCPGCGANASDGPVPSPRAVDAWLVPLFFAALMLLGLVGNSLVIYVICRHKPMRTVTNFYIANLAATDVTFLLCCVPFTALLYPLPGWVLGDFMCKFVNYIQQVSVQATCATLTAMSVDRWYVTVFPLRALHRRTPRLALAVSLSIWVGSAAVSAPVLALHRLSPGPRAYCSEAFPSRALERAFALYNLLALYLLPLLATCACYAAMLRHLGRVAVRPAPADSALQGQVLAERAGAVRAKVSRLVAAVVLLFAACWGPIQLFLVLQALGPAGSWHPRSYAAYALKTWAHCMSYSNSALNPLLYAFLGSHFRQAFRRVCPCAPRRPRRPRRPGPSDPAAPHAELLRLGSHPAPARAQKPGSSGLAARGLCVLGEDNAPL
Chain of D(2) dopamine receptor (Homo sapiens) (P14416 whole entry, looked up): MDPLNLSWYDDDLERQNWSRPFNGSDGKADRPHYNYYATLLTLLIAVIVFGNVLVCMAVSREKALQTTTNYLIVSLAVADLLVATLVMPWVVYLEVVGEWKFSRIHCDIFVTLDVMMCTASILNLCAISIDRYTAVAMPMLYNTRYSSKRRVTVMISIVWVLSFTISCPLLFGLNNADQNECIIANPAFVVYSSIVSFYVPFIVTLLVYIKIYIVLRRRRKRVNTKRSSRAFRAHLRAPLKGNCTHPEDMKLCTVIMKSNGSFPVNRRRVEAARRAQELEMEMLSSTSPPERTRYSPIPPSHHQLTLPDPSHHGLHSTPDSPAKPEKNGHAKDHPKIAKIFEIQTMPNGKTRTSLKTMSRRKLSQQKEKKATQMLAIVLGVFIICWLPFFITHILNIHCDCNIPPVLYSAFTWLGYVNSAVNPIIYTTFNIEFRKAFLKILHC
Chain of 5-hydroxytryptamine receptor 2A (Homo sapiens) (P28223 whole entry, looked up): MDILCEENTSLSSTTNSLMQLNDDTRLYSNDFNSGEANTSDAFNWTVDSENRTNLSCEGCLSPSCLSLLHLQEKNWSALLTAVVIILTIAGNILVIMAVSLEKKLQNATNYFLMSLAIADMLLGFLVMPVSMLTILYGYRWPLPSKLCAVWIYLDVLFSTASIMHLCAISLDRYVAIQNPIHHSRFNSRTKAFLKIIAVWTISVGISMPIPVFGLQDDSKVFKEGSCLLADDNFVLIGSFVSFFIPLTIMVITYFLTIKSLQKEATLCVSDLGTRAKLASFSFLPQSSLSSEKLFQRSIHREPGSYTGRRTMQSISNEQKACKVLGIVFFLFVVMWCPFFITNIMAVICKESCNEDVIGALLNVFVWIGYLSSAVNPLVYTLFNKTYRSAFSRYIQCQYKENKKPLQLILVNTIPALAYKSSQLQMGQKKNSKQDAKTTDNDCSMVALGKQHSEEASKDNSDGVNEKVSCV
Chain of Beta-2 adrenergic receptor (Homo sapiens) (P07550 whole entry, looked up): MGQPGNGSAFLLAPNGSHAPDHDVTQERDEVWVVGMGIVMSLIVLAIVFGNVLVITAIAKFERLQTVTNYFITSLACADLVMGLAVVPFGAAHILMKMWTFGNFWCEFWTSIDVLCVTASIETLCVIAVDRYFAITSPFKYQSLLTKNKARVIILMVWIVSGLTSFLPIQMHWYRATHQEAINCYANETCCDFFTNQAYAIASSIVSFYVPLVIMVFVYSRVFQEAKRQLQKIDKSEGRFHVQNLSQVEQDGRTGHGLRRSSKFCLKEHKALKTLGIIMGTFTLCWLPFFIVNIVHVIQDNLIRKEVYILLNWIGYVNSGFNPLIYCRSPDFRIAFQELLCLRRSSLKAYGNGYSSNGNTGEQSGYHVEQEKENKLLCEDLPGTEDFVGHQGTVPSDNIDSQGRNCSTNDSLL

Row | Structure (SMILES) | Potency [1] | Potency [2] | Potency [3] | outcome [4] | outcome [5] | Potency [6] | Potency [7] | Potency [8] | Potency [9] | Potency [10] | Potency [11] | Potency [12] | Potency [13] | Potency [14] | Potency [15] | Potency [16] | Potency [17] | Potency [18] | Potency [19] | Potency [20]
1 | CC(C)=CCC/C(C)=C/CC/C(C)=C/CCC(=O)OC/C=C(\C)CCC=C(C)C | inactive | inactive | inactive | inactive | inactive | inactive | inactive | inactive | inactive | inactive | inactive | inactive | inactive | inactive | inactive | inactive | inactive | inactive | inactive | inactive
2 | C=C(C)C(=O)OCCOCC | inactive | 54.7 µM (active) | inactive | inactive | inactive | inactive | inactive | inactive | inactive | inactive | inactive | inactive | inactive | inactive | inactive | inactive | inactive | inactive | inactive | inactive
3 | O=C(O)c1snc(Cl)c1Cl | inactive | 68.6 µM (active) | inactive | inactive | inactive | inactive | inactive | inactive | inactive | inactive | inactive | inactive | inactive | inactive | inactive | inactive | inactive | inactive | inactive | inactive
4 | O=C(O)c1ccncc1 | inactive | inactive | inactive | inactive | inactive | inactive | inactive | inactive | inactive | inactive | inactive | inactive | inactive | inactive | inactive | inactive | inactive | inactive | inactive | inactive
5 | O=S(=O)(O)CCO | inactive | inactive | inactive | inactive | inactive | inactive | inactive | inactive | inactive | inactive | inactive | inactive | inactive | inactive | inactive | inactive | inactive | inactive |  | inactive
6 | CC(C=O)Cc1ccc(C(C)C)cc1 (centres undefined) | inactive | inactive | inactive | inactive | inactive | inactive | inactive | inactive | inactive | inactive | inactive | inactive | inactive | inactive | inactive | inactive | inactive | inactive | inactive | inactive
7 | C/C(=N\[Si](C)(C)C)O[Si](C)(C)C | inactive | inactive | inactive | inactive | inactive | inactive | inactive | inactive | inactive | inactive | inactive | inactive | inactive | inactive | inactive | inactive | inactive | inactive | inactive | inactive
8 | CCCCCCC(O)CO (centres undefined) | inactive | inactive | inactive | inactive | inactive | inactive | inactive | inactive | inactive | inactive | inactive | inactive | inactive | inactive | inactive | inactive | inactive | inactive | inactive | inactive
9 | CCCCCCCCCC(=O)OCC | inactive | inactive | inactive | inactive | inactive | inactive | inactive | inactive | inactive | inactive | inactive | inactive | inactive | inactive | inactive | inactive | inactive | inactive | inactive | inactive
10 | C=C[Si](C)(C)O[Si](C)(C)C=C | inactive | inactive | inactive | inactive | inactive | inactive | inactive | inactive | inactive | inactive | inactive | inactive | inactive | inactive | inactive | inactive | inactive | inactive | inactive | inactive
11 | CCc1cccc(C)c1N(C(=O)CS(=O)(=O)O)C(C)COC (centres undefined) | inactive | inactive | inactive | inactive | inactive | inactive | inactive | inactive | inactive | inactive | inactive | inactive | inactive | inactive | inactive | inactive | inactive | inactive | inactive | inactive
12 | O=C1CC2(CCCC2)CC(=O)N1 | inactive | inactive | inactive | inactive | inactive | inactive | inactive | inactive | inactive | inactive | inactive | inactive | inactive | inactive | inactive | inactive | inactive | inactive | inactive | inactive
13 | O=S1OCCO1 | inactive | inactive | inactive | inactive | inactive | inactive | inactive | inactive | inactive | inactive | inactive | inactive | inactive | inactive | inactive | inactive | inactive | inactive | inactive | inactive
14 | Cc1cccc(C)n1 | inactive | inactive | inactive | inactive | inactive | inactive | inactive | inactive | inactive | inactive | inactive | inactive | inactive | inactive | inactive | inactive | inactive | inactive | inactive | inactive

Reference: PubChem BioAssay (Tox21)
